# Hit rate of the full screen: of about 310,000 compounds, about 14,000 (4.5%) showed an effect of 50% or more. Effects have a minus sign here. The list comes from a sample in which strong results are over-represented; it also holds similar structures and randomly drawn compounds.
# Biological target: human ether-à-go-go-related gene (hERG) potassium channel (human, UniProt Q12809)
# Assay: primary screen, population patch clamp on CHO cells stably expressing hERG; higher = less effect of the substance
# 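Note: peak tail current of the secondary pulse compared with the same well before compound.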
# Chain of human ether-à-go-go-related gene (hERG) potassium channel (Q12809 whole entry, looked up): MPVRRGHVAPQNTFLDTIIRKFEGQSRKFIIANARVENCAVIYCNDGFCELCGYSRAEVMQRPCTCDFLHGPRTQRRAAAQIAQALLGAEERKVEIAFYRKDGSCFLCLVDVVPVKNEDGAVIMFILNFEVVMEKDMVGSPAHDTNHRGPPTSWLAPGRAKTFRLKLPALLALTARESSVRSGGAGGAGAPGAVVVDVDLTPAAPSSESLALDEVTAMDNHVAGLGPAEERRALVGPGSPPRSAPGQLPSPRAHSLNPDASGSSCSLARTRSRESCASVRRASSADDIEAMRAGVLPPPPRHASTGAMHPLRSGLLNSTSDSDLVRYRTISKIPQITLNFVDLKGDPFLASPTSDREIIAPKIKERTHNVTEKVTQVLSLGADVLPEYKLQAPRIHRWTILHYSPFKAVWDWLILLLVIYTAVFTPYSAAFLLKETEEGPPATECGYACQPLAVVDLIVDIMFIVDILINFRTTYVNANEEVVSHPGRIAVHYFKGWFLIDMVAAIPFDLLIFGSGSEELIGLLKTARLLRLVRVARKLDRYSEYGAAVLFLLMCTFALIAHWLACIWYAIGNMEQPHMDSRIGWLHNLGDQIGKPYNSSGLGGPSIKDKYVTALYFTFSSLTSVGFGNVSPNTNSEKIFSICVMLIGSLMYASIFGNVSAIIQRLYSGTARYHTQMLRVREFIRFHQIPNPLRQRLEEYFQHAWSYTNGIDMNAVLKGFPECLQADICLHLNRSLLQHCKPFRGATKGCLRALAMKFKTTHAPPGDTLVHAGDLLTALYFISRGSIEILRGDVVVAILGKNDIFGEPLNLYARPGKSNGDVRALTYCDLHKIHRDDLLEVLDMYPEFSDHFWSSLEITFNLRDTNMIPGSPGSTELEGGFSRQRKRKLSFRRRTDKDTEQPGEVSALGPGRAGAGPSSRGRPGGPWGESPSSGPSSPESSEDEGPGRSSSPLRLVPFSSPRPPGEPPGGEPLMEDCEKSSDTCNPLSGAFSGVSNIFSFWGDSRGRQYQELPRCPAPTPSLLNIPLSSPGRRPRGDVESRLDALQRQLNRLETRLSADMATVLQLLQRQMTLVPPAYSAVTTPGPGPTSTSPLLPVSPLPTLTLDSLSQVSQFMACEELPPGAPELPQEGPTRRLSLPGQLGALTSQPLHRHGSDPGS
row,Structure (SMILES),"hERG current change (%, negative = inhibition) at 10uM [%]"
1,N/C(=N\OC(=O)N1CCOCC1)c1ccc(Br)cc1,17.6
2,Cc1cccc(NC(=S)NC(C)C(c2cccs2)N2CCN(C)CC2)c1C (stereo not shown),-60.5
3,Cc1cc(C)c(-c2cc(C)nc3ncnn23)c(C)c1,7.75
4,CCc1c(C)nc2ncnn2c1N1CCCC(C(=O)Nc2cc(F)ccc2C)C1 (stereo not shown),-40.6
5,CCOc1ccccc1NC(=O)N1CCC(n2nnc3cc(C)ccc32)CC1,-53.9
6,COc1ccc(OCc2nnc(SCC(=O)Nc3cccc(C(C)=O)c3)o2)cc1,4.32
7,COC(=O)c1ccc(OCC(O)CN2CCOCC2)cc1 (stereo not shown),15
8,CN(c1ccccc1)S(=O)(=O)c1cc(C(=O)OCC(=O)N2CCN(C(=O)c3ccco3)CC2)ccc1Cl,-68.3
9,Cc1ccc(NNC(=O)c2ccno2)c(C)c1,11.1
10,CCCCCOC(=O)C1=C(C)NC(=O)NC1c1ccc2c(c1)OCO2 (stereo not shown),6.41
11,Cc1cccc(N2CCN(C(=O)Cn3nc(C)n4cccc4c3=O)CC2C)c1 (stereo not shown),1.19
12,Cc1cnc([N+](=O)[O-])n1CCOC(=O)c1cccc(F)c1,-3.45
13,CC(=O)c1ccc(N2CCN(CC(=O)Nc3ccccc3C(=O)NC3CC3)CC2)c(F)c1,-27.9
14,CCOc1ccc2[nH]c(=O)c(CN(CCN3CCCC3)C(=S)Nc3ccccc3OCC)cc2c1,-70.2
15,COc1ccc(C(CNC(=O)c2cc(S(=O)(=O)N3CCCC3)ccc2Cl)N2CCCC2)cc1 (stereo not shown),-31.6
16,CCOC(=O)CSc1ncnc2c(C(=O)OCC)c3n(c12)CCC3,-62.6
17,O=C(Cn1c(=O)n(CC2CCCO2)c(=O)c2ccccc21)N1CCN(c2ccccc2)CC1 (stereo not shown),-21.8
18,CCNC(=S)Nc1ccc(Cl)cc1Cl,-14
19,CC(C)N(Cc1cc2ccccc2[nH]c1=O)C(=O)c1cccc([N+](=O)[O-])c1,-13.4
20,CC(C)C(=O)N1CCN(c2ccc(NC(=O)c3ccc4c(c3)OCCO4)cc2Cl)CC1,-15
21,Cc1ccc(NC(=O)Cn2cnc3ccccc32)cc1C,-3.44
22,COc1ccc(-c2[nH]ncc2/C=N\NC(=O)c2ccc(C(C)(C)C)cc2)cc1OC,-9.5
23,OCC1(CCOc2ccccc2)CCN(C2Cc3ccccc3C2)CC1,-72.8

row,Structure (SMILES),"hERG current change (%, negative = inhibition) at 10uM [%]"
1,O=C(c1ccco1)N1CCN(Cc2cc(=O)c(OCc3ccc(F)cc3)co2)CC1,-62.2
2,CSCCC1NC(=O)N(CC(=O)N2CCc3ccccc3C2)C1=O (stereo not shown),-1.18
3,COc1ccc2c(c1OC)CN(C)CCc1cc3c(cc1C(=O)C2)OCO3,-81
4,CCn1c(SCc2ccc(C(=O)Nc3nccs3)cc2)nnc1-c1ccc(NC(C)=O)cc1,1.21
5,COc1cc(/C=N/NC(=O)c2csc3c2CCCC3)ccc1OCCN1CCOCC1,-31.9
6,CCOC(=O)C1CCN(C(=O)c2cccc(C(=O)N3CCC(C(=O)OCC)CC3)c2)CC1,4.75
7,CCc1ccccc1NC(=O)C1CCN(C(=O)N2CCOc3ccccc32)CC1,1.77
8,O=C(NCc1ccc(OC(F)(F)F)cc1)C1CC(c2ccccc2[N+](=O)[O-])=NO1 (stereo not shown),-68.3
9,O=C(CSc1nc2ccccc2c(=O)n1Cc1ccco1)NCc1ccccc1,-29.3
10,Cc1ccc(N2CC(C(=O)Nc3ccccc3C(=O)NC3CCCCC3)CC2=O)cc1C (stereo not shown),-17.9
11,Cc1ccc(OCC(O)CN2CCCC2)cc1 (stereo not shown),11.5
12,O=[N+]([O-])c1cccc2c(Cl)ccnc12,-0.808
13,CC(CN1CCC(O)CC1)c1ccccc1 (stereo not shown),10.6
14,Brc1cccc(Cn2c(-c3cncs3)nc3ccccc32)c1,-10.5
15,CC1CCN(CCCOc2ccc(OCc3ccccc3)cc2)CC1.O=C(O)C(=O)O,-71.4
16,CCCn1c(=O)c2c(nc(Br)n2CCC)n(C)c1=O,-1.31
17,COc1ccccc1NC(=O)CSc1nc(=O)n(CCN(C)C)c2c1CCCC2,-40.4
18,O=C(C1=C[C@@H](c2ccc(Br)cc2)C[C@@H](OCCCCO)O1)N1CCOCC1,-15.7
19,O=C(Cc1ccccc1)NCCC1=CCCCC1,9.32
20,CCCCCOc1ccc(NC(=O)C(=O)NCCCn2ccnc2)cc1,2
21,CCc1ccc(NC(=O)Nc2ccc3c(c2)N(C)C(=O)CS3)cc1,7.64
22,COc1cnc(-c2ccccc2)nc1Oc1cccc(C)c1C,-0.114
23,Cn1c(=O)c2c(nc(N3CCN(C(=O)c4ccco4)CC3)n2CCSc2ncccn2)n(C)c1=O,-57.4

row,Structure (SMILES),"hERG current change (%, negative = inhibition) at 10uM [%]"
1,Cc1ccc(OCC(=O)NNC(=O)C2CCN(c3ncnc4sc(C)c(C)c34)CC2)cc1,-50.7
2,CC(C)C1=C2OC(N)=C(C#N)C(C#N)=C2C(C)CC1 (stereo not shown),9.98
3,COc1ccc(OCc2nnc(SCC(=O)NCc3ccco3)o2)cc1,-14.4
4,N#Cc1ccccc1COC(=O)CCC(=O)c1cccs1,-4.58
5,CCc1ccc(N(CC(=O)NC(C)(C)C)C(=O)CNC(=O)c2cccs2)cc1,15.5
6,COc1ccc2[nH]c(CN3CCN(CCC(C)C)C(CCO)C3)c(C)c2c1 (stereo not shown),23.5
7,NC(=O)c1ccccc1NCC(=O)c1ccc(Cl)cc1,16.4
8,O=C(CSc1oc(-c2cccs2)nc1S(=O)(=O)c1ccccc1)NC1CCCCC1,17.7
9,O=C(COC(=O)C1=NN(c2ccccc2)C(=O)CC1)Nc1ccc([N+](=O)[O-])cc1C(F)(F)F,5.08
10,O=C(Nc1ccccc1N1CCN(C(=O)c2ccc(Cl)cc2)CC1)c1cccnc1,-73.2
11,CCOC(=O)C1(CCc2ccccc2)CCN(Cc2cc(OC)c(OC)cc2OC)CC1,-77.4
12,Cc1cnc(NC(=O)c2c(-c3ccccc3)noc2C)s1,-2.27
13,CC1CCN(CC(O)COCCC23CC4CC(CC(C4)C2)C3)CC1.Cl (stereo not shown),-51.5
14,O=C(NCc1ccccn1)C1CC(=O)N(C2CCCC2)C1 (stereo not shown),9.62
15,Cc1ccccc1Cn1c(CN2CCN(C(=O)c3ccco3)CC2)nc2c1c(=O)n(C)c(=O)n2C,-45
16,Cc1ccc(NC(=O)CSc2nnc(C3CC3)n2CC2CCCO2)cc1C (stereo not shown),-24
17,CCN(CC)S(=O)(=O)c1ccc2c(c1)nc(CCC(=O)OCC(=O)Nc1cc(OC)cc(OC)c1)n2C,-48.5
18,CCOc1ccc(CN2CCNC(=O)C2CC(=O)O)cc1 (stereo not shown),11.1
19,CCCNC(=O)N1CCC(C(=O)c2cccc(F)c2)CC1,-10.9
20,CCOC(=O)C(NC(C)=O)C(=O)Nc1ccc(C)cc1C (stereo not shown),15.7
21,CC(=O)Nc1ccc(S(=O)(=O)N2CCN(c3nnnn3-c3ccccc3)CC2)cc1,13.1

# Source: article PMC4336329 (PLoS ONE, 2015)
